# Measurements as given in PubChem BioAssay (NCI).
# This is part of a sample that, as a whole, favours compounds with a hit. Of some 79,000 tested, about 15% had one in any assay. A number with no mark means an inactive call. The source made the active and inactive calls. Cut-off read from the data, not from the text of the source: active = growth inhibition above about 70%; inactive = the rest.
# Legend:
# [1] = NCI Yeast Anticancer Drug Screen. Data for the rad50 strain (AID 155);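 note: 0% = growth of vehicle-only cultures of the same strain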; details: S. cerevisiae rad50 strain growth inhibition, hits give high values
# How it was run: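 DNA repair mutant yeast, compound exposure, growth read-out; inhibition is taken relative to vehicle.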
# [2] = NCI Yeast Anticancer Drug Screen. Data for the mec2-1 strain (AID 157); details: S. cerevisiae mec2-1 strain, hits give high values
# How it was run: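 Readout is yeast growth inhibition, normalised to vehicle-treated controls, in the mec2-1 strain exposed to compound.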
# [3] = NCI Yeast Anticancer Drug Screen. Data for the sgs1 mgt1 strain (AID 161);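 note: 0% = growth of cultures given vehicle only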; details: S. cerevisiae sgs1 mgt1 strain, hits give high values
# How it was run: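 Growth of a repair-deficient yeast mutant was monitored after compound treatment and expressed as inhibition relative to vehicle-treated cultures.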
# [4] = NCI Yeast Anticancer Drug Screen. Data for the cln2 rad14 strain (AID 165);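 note: 0% = growth equal to vehicle treated cultures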; details: S. cerevisiae cln2 rad14 strain, hits give high values
# How it was run: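 Relative to vehicle controls, growth inhibition of compound-treated cln2 rad14 yeast was recorded.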
# [5] = NCI Yeast Anticancer Drug Screen. Data for the bub3 strain (AID 167); details: S. cerevisiae bub3 mutant strain, hits give high values
# How it was run: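 In this screen, a yeast mutant lacking normal mitotic checkpoint function is challenged with compound. Relative growth versus vehicle gives the inhibition value.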
# [6] = NCI Yeast Anticancer Drug Screen. Data for the mlh1 rad18 strain (AID 175); details: S. cerevisiae mlh1 rad18 strain growth inhibition, hits give high values
# How it was run: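 Test agents were incubated with a yeast strain of defined genotype (DNA damage repair defect). Inhibition of growth was derived by comparison with vehicle-exposed cultures.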
# [7] = at 5.0 µM (retest, dose inferred, filed as 0.5)
# [8] = at 50.0 µM (retest, dose inferred, filed as 5.0)
Structure (SMILES),"growth inhibition [1, 7]","growth inhibition [1, 8]",growth inhibition ([1]; at 50.0 µM),"growth inhibition [2, 7]","growth inhibition [2, 8]",growth inhibition ([2]; at 50.0 µM),"growth inhibition [3, 7]","growth inhibition [3, 8]",growth inhibition ([3]; at 50.0 µM),"growth inhibition [4, 7]","growth inhibition [4, 8]",growth inhibition ([4]; at 50.0 µM),"growth inhibition [5, 7]","growth inhibition [5, 8]",growth inhibition ([5]; at 50.0 µM),"growth inhibition [6, 7]","growth inhibition [6, 8]",growth inhibition ([6]; at 50.0 µM)
CC1(C)N=C(N)N=C(N)N1c1cccc(OCc2cccc(N)c2)c1,-2%,1%,15.8%,12%,-5%,5.65%,-7%,1%,-8.35%,13%,-9%,65.5%,-20%,-4%,-36.9%,5%,1%,9.1%
C=C1C(=O)OC2/C=C(\C(=O)O)CC/C=C(\C)CC(OC(=O)/C=C(\C)CC)C12 (configuration not stated),-1%,79% (active),94% (active),-5%,79% (active),68.2%,-1%,79% (active),77.1% (active),-19%,69%,69.8%,-7%,84% (active),84.2% (active),-4%,93% (active),77.1% (active)
O=C(N/C(=C/c1ccc(Cl)cc1Cl)c1nc2ccccc2s1)c1ccccc1,27%,98% (active),98.6% (active),13%,98% (active),97.7% (active),56%,99% (active),98.9% (active),14%,98% (active),98.1% (active),31%,98% (active),98% (active),26%,98% (active),98.2% (active)
CC(C)c1ccc(C(=O)C2CC2)cc1,-23%,0%,34.6%,-10%,-27%,42.9%,-12%,-14%,50.6%,9%,24%,40.5%,-29%,-20%,65.3%,-22%,-18%,21%
Clc1c2ccccc2cc2cccnc12,17%,90% (active),50.2%,7%,26%,54.6%,6%,81% (active),48.8%,3%,40%,36%,3%,71% (active),76% (active),17%,86% (active),67.2%
CCOC(=O)CSc1c(C(=O)OCC)c(=O)n(-c2ccccc2)c(=S)n1-c1ccccc1,60%,90% (active),85.2% (active),44%,89% (active),87.2% (active),75% (active),94% (active),87.8% (active),54%,91% (active),80.8% (active),31%,90% (active),85.8% (active),74% (active),89% (active),81.8% (active)
CCOc1ccc(C=Nc2ccc(/C=C(\C)C(=O)OCCC(C)C)cc2)cc1,50%,98% (active),97.6% (active),72% (active),99% (active),98.2% (active),85% (active),99% (active),97.5% (active),94% (active),98% (active),97.2% (active),86% (active),97% (active),82.2% (active),92% (active),99% (active),98% (active)
CCC(CC)C1(C(=O)OCCN(CC)CC)CCCCC1,1%,48%,72.5% (active),-1%,13%,5.8%,-2%,20%,45%,2%,9%,3.5%,-1%,48%,73% (active),4%,32%,43.2%
NC(N)=N/N=C(\c1ccc(F)cc1)c1ccc(C(F)(F)F)cc1,5%,99% (active),72.6% (active),-3%,96% (active),30.2%,-2%,99% (active),80.5% (active),-4%,93% (active),-12.7%,-1%,99% (active),83.7% (active),0%,99% (active),85.8% (active)
COc1cccc2c1C(=O)c1c(O)c3c(c(O)c1C2=O)C[C@@](O)(/C(C)=N/NC(N)=S)C[C@@H]3OC1CC(N)C(O)C(C)O1 (some centres not stated),27%,91% (active),95.5% (active),8%,58%,94.7% (active),3%,56%,96.3% (active),4%,38%,82.8% (active),4%,60%,95.3% (active),8%,75% (active),95.7% (active)
CCCCOC(=O)c1n[nH]c(C)c1N=NN(C)C,43%,99% (active),99% (active),96% (active),99% (active),99% (active),95% (active),99% (active),99.2% (active),95% (active),99% (active),99.4% (active),84% (active),99% (active),99.2% (active),80% (active),99% (active),99.2% (active)
O=S(=O)(/C=C/c1cccnc1)/C=C/c1cccnc1,0%,2%,-14.1%,0%,-3%,-1.65%,1%,6%,5.3%,3%,10%,82.8% (active),-2%,3%,20.8%,-4%,-1%,1.25%
OCC(O)Cc1c(Cl)c(Cl)c(Oc2c(Cl)c(Cl)c(CC(O)CO)c(Cl)c2Cl)c(Cl)c1Cl (configuration not stated),5%,7%,11.3%,5%,10%,14.6%,18%,16%,4.95%,-9%,-9%,-8.05%,-1%,11%,64.7%,-1%,1%,8.75%
NCCOB1c2ccccc2Cc2ccccc21,2%,98% (active),45.6%,6%,99% (active),98.7% (active),-3%,99% (active),-3.8%,-2%,99% (active),99% (active),1%,98% (active),99.1% (active),0%,99% (active),99% (active)
O=C1c2cc(Br)cc(Br)c2NCCC1(Br)Br,99% (active),98% (active),97.7% (active),98% (active),100% (active),99.1% (active),100% (active),99% (active),97.8% (active),99% (active),98% (active),98% (active),99% (active),98% (active),97.5% (active),100% (active),98% (active),98.5% (active)
CSc1ccc(/C=C2\CNC/C(=C\c3ccc(SC)cc3)C2=O)cc1,12%,18%,47.4%,15%,19%,55.2%,26%,32%,69.8%,23%,29%,46.9%,17%,23%,35%,24%,33%,71.6% (active)
N#CS/C=C/SC#N,99% (active),99% (active),99.5% (active),100% (active),100% (active),99.5% (active),99% (active),99% (active),99.5% (active),99% (active),100% (active),99.1% (active),100% (active),99% (active),99% (active),99% (active),100% (active),99.5% (active)
Cc1ccccc1NCc1ccccc1Cl,-141%,98% (active),99% (active),-55%,99% (active),99.5% (active),-66%,99% (active),98.5% (active),-83%,99% (active),99% (active),-65%,99% (active),99.5% (active),-105%,98% (active),96.7% (active)
COC(=O)C1=C(C)NC(C)=C(C(=O)OC)C1c1ccc(/[N+]([O-])=C/c2ccccc2)cc1,4%,43%,85% (active),5%,34%,70.8% (active),13%,25%,96.4% (active),-1%,40%,60.2%,17%,74% (active),78.8% (active),-7%,67%,93.2% (active)
